The list is not random: actives were taken first. Their share in the collection is about 2%.
LEDGF integ inh: blocks HIV-1 LEDGF/p75-dependent DNA integration; TR-FRET IN-LEDGF/p75 DNA integration, Eu/Cy5; 370,000 tested, 0.64% active; AID 743269; inhibition, % at 3.7 µM;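 active means inhibition above the screen-wide mean plus 3 SD, cut at about 13% in these data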;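 further: signal is the Cy5 over europium emission ratio at 671 and 618 nm; 0% = plate median of compound wells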
UHRF1 binding: blocks human UHRF1 binding to methylated DNA; 370,000 tested, 0.75% active; AID 687016; UHRF1 binding to methylated oligo, TR-FRET; Q96T88; inhibition, % at 4.4 µM; in the data active means inhibition above about 21%;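 further: UHRF1 SRA domain binding a hemimethylated CpG hairpin DNA probe; 0% = median of test compound wells and 100% = reference inhibitor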
Rin1-Abl PPI inh: blocks binding of human Rin1 to Abl. P00519+Q13671. TR-FRET Rin1/Abl binding, biochemical. inhibition, % at 7.35 µM. 360,000 tested, 0.4% active; in the data active means inhibition above about 5%, passing the limit was not always enough
MBD2 inh: blocks human MBD2 binding to methylated DNA | 370,000 tested, 0.31% active | inhibition, % at 4.4 µM | TR-FRET, MBD2 binding to methylated oligonucleotide; in the data active means inhibition above about 13%
TCR-CD3 inh: inhibitors of human TCR-CD3 interaction; TAMRA-labeled TCR probe fluorescence, biochemical; inhibition, % at 9.4 µM; 360,000 tested, 0.37% active; in the data active means inhibition above about 19%;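 further: recombinant mutant TCR 2C K166C tagged with TAMRA read by polarization; 0% = receptor in buffer alone and 100% = receptor with positive control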
Rin1 Abl conf: confirmation of inhibitors of human Rin1-Abl interaction; shares compounds with Rin1-Abl PPI inh; TR-FRET Rin1-Abl binding, purified proteins; inhibition, % at 7.35 µM; 1,300 tested, 49% active
GFP quencher: quenches GFP fluorescence, counter-screen for Rin1-Abl inhibitors; inhibition, % at 6.75 µM; shares compounds with Rin1-Abl PPI inh; AID 602125; inhibitors/quenchers counterscreen; 1,300 tested, 8.5% active;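 further: ABL1-eGFP fusion protein alone without its partner RIN1-SBP; 0% = protein with vehicle and 100% = wells lacking protein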
GFP quench DR: quenches GFP in dose response, Rin1-Abl counter-screen; shares compounds with Rin1-Abl PPI inh; GFP fluorescence interference/quenching counterscreen; IC50, µM; 230 tested, under 10 active; AID 602182; call rule not given here;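 further: ABL1-eGFP fusion protein alone without its RIN1 binding partner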
* marks the source's active call; other numbers are inactive results; / = not tested or not shown. Unless noted, no stated cut-off is given here; in the data, active means inhibition above about 6.5%; inactive means the rest.

SMILES	LEDGF integ inh	UHRF1 binding	Rin1-Abl PPI inh	MBD2 inh	TCR-CD3 inh	Rin1 Abl conf	GFP quencher	others
O=C(OCCc1cc2ccccc2c(=O)o1)N1CCOCC1	1.9	4.7	11.6*	-1.5	-1.4	1.8	-4.5
O=C(O)c1ccc(Nc2nc3ccc(Cl)cc3[nH]2)cc1	1.3	2.4	1.6	-1.5	1.8	/	/
C#CCOC(=O)CCC(=O)NCCc1ccccc1	0.3	5.8	-3.2	0.1	-6.0	/	/
Cc1ccc(S(=O)(=O)NCC2CCN(C(=O)C(=O)c3cccs3)CC2)cc1	-3.5	1.1	/	4.9	-7.6	/	/
O=C(COC(=O)COc1ccc(Cl)cc1Cl)NC1CCCC1	-0.8	-0.1	0.1	0.1	2.5	/	/
CN1CCN(c2ccc(CNC(=O)C3Cc4c(-c5ccc(Cl)cc5)ccnc4O3)cc2)CC1 (stereo not drawn)	-0.8	-3.6	15.2*	-5.9	-1.7	9.5*	1.0
CC(=O)Nc1ccc(-c2ccnc3c2CC(C(=O)NCc2ccc(N4CCN(C)CC4)cc2)O3)cc1 (stereo not drawn)	7.1	3.8	14.1*	5.1	-0.5	13.5*	-0.6
Cc1ccc(NC(=O)CN2C(=O)C3C4C=CC(C4)C3C2=O)cc1 (stereo not drawn)	2.2	0.0	6.3*	-3.4	2.7	-2.5	1.3
COc1ccc(N2CCN(C(=O)C3CCCN3S(=O)(=O)c3cccc4nsnc34)CC2)cc1 (stereo not drawn)	/	/	-5.2	/	/	/	/
O=C(COC(=O)c1cccnc1)Nc1ccc(F)cc1	0.2	-2.6	5.7*	-3.7	4.0	-2.1	-0.4
Cc1cc(C)nc(SCCC(=O)Nc2ccccc2)n1	0.7	-5.4	0.6	1.1	-3.0	/	/
CC(NS(=O)(=O)c1ccc2c(c1)CC(C)N2C(=O)C1CC1)c1ccccc1 (stereo not drawn)	-0.9	0.0	9.5*	0.5	7.1	-1.3	-0.8
CN(C)CCNc1ncnc2c1ncn2[C@H]1CN(Cc2ccc(-c3ccccc3)cc2)C[C@@H](CO)O1	-5.6	0.3	3.3	3.0	-7.5	/	/
Cc1ccc(S(=O)(=O)N2CC=C(C(=O)NC3CCCC3)CC2)cc1	-7.8	4.1	9.4*	2.8	-10.5	-0.2	-0.3
O=C(NC1CCN(Cc2ccccc2)CC1)c1ccc2c(c1)[nH]c(=O)n2Cc1ccc(F)cc1	3.4	1.2	10.2*	-0.1	-9.6	12.6*	0.4
O=C(OC1CC2CC1[C@H]1CCCCN1C2=O)N1CCN(c2ccccc2)CC1 (stereo partly drawn)	-0.6	-0.4	/	-1.4	1.5	/	/
C=CCCC(=O)N1C[C@H]2CON(C)[C@H]2C[C@H]1c1ccccc1Br	-1.3	0.7	-0.7	1.9	-3.2	/	/
COCc1cc(N2CCNC[C@H]2C)ccc1N1C[C@@H](C)O[C@@H](C)C1	1.6	1.9	/	-2.4	4.9	/	/
CC1=NN(c2ccc(Cl)cc2)C(=O)C1	2.4	15.7	14.3*	2.6	5.0	-0.1	0.6
Cc1cccc(NC(=O)COC(=O)CCc2c[nH]c3ccccc23)c1	3.2	5.5	3.8	3.8	-12.8	/	/
CC(C)(C)Nc1c(C2CCNCC2)nc2c(OCc3ccccc3)cccn12	3.6	3.7	-2.5	-0.2	1.4	/	/
COc1ccc(OC)c(NC(=O)c2cccc(NC(=O)c3ccco3)c2)c1	-2.7	8.2	-0.1	9.3	-4.1	/	/
COCCN(C(=O)CSc1nnc(-c2ccc(C)c(C)c2)o1)c1c(N)n(CC(C)C)c(=O)[nH]c1=O	-6.9	5.0	2.2	3.2	-9.9	/	/
OCCNc1ncnc2c1ncn2[C@H]1CN(Cc2ccc(-c3ccccc3)cc2)C[C@@H](CO)O1	/	/	24.2*	/	/	27.9*	0.0	GFP quench DR=>67.5
Cc1nc2ccccc2n1CC(=O)c1ccccc1	-5.0	-1.3	0.0	0.8	1.5	/	/
SMILES	LEDGF integ inh	UHRF1 binding	Rin1-Abl PPI inh	MBD2 inh	TCR-CD3 inh	Rin1 Abl conf	GFP quencher	others
N#C/C(=C(/O)CCl)c1nnc2n1CCCCC2	-4.0	3.3	-5.9	1.6	-4.3	/	/
O=C(Nc1c(-c2ccc3c(c2)OCO3)[nH][nH]c1=O)c1ccccc1	7.5	8.7	23.5*	1.2	-4.4	9.0*	0.0
Cc1c(NC(=O)COC(=O)c2cccc(F)c2)c(=O)n(-c2ccccc2)n1C	-2.9	-0.3	-2.2	6.5	-9.8	/	/
Cc1ccc(S(=O)(=O)c2nnn3c2nc(N2CCOCC2)c2ccccc23)c(C)c1	-1.9	4.3	45.5*	6.6	-4.0	29.7*	-0.4
COc1ccccc1-n1c(-c2ccc(Cl)cc2)c[nH]c1=S	-3.3	-0.6	7.5*	-3.2	2.8	-3.4	-0.5
NC(=O)c1nsc(C(=O)N(c2ccc3c(c2)OCCO3)C(C(=O)NCC2CCCO2)c2ccc(F)cc2)c1N (stereo not drawn)	0.6	0.4	11.1*	1.3	-7.2	10.9*	-1.3
CCCOc1ccc(/C=C/C(=O)N2CCN(C(=O)c3ccco3)CC2)cc1OC	-0.5	-3.3	15.4*	-1.9	4.1	16.8*	-0.7	GFP quench DR=>67.5
NC(=O)[C@@H]1CCCN1C(=O)c1cc(COc2ccc3c(c2)CCCC3)on1	3.7	3.0	6.1*	-1.6	-8.5	0.1	0.9
Cc1ccc(O)c(C=Nc2cc(C)ccc2O)c1	/	/	-1.1	/	/	/	/
O=C(COc1ccc(F)cc1)NCC1(N2CCOCC2)CCCCC1	-4.4	1.2	11.0*	-0.1	-10.6	0.4	0.2
S=c1[nH]nc(-c2ccco2)n1-c1ccccc1Cl	-0.2	-3.5	-4.1	-0.3	4.8	/	/
O=C1C(=Cc2cccc(F)c2)Cc2ccccc21	4.6	-5.1	3.8	-1.2	5.4	/	/
COc1cccc(NCc2cc(=O)oc3cc(C)c(C(C)C)cc23)c1	-4.9	2.5	1.4	0.5	-4.1	/	/
COc1ccc(C[C@H]2CN3C(=NC[C@@H]3C(C)C)N2C[C@H](C)NC(=O)c2ccc(C)c(Br)c2)cc1	-3.0	16.8	1.6	-0.9	-6.0	/	/
CCOC(=O)CSc1ccc2nnc(-c3cccnc3)n2n1	-2.6	-0.9	7.5*	-0.8	7.9	-3.2	-1.2
Cc1cccc(N2C(=O)C(CC(=O)Nc3cccc(F)c3)N(CCc3ccncc3)C2=O)c1 (stereo not drawn)	-10.0	5.0	5.3*	5.5	-3.8	-0.1	-0.9
Cc1cc(-c2nn(-c3ccccc3F)cc2CN2CCCC(O)C2)c(C)s1 (stereo not drawn)	1.1	-1.9	5.7*	0.2	4.0	1.3	-0.3
CC(=O)Nc1ccc(NC(=O)CSc2nnc(-c3cccnc3)o2)cc1	-0.5	1.4	5.5	0.7	-0.3	/	/

Source: PubChem BioAssay (The Scripps Research Institute Molecular Screening Center)
